Bioassay records as filed in PubChem.
Most compounds without a hit are left out; they make up all but 13% or so of the library.
USP17 inh: human USP17-like deubiquitinase inhibition | 6.5% of 47,000 active | purified USP17, Ub-rhodamine cleavage fluorescence, 3 h | AID 1645855 | A8MUK1 | inhibition, % at 50 µM
USP8 block: inhibitors of human USP8 deubiquitinase; P40818; purified USP8, Ub-rhodamine cleavage fluorescence, 30 min; inhibition, % at 20 µM; 4.2% of 47,000 active
USP10 block: human USP10 deubiquitinase inhibition; 1.1% of 47,000 active; AID 1645856; Q14694; inhibition, % at 20 µM; purified USP10, Ub-rhodamine fluorescence, 60 min
USP28 inh: human USP28 deubiquitinase inhibition | inhibition, % at 25 µM | 3% of 47,000 active | AID 1645857 | Q96RU2 | purified USP28, Ub-rhodamine cleavage fluorescence, 30 min
USP30 inh: human USP30 deubiquitinase inhibition; Q70CQ3; purified USP30, Ub-rhodamine cleavage fluorescence; inhibition, % at 25 µM; 5.3% of 47,000 active; AID 1645860
Target sequence (Q70CQ3 whole entry, looked up): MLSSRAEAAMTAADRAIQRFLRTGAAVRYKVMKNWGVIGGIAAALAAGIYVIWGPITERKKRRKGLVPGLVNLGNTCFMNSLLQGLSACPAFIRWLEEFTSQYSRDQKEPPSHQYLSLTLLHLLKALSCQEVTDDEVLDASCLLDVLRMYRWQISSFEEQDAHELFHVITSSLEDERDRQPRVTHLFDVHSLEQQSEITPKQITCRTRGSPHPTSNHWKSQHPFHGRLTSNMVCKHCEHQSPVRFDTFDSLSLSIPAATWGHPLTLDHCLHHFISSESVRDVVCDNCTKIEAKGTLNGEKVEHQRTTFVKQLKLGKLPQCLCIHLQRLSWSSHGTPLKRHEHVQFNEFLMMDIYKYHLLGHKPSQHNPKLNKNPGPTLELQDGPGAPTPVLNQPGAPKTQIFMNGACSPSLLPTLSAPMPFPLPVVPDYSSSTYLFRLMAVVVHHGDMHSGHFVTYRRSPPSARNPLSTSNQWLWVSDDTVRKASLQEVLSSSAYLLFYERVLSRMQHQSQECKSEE
Active calls of the source: *; i = inactive; / = no result shown. Cut-off read from the data, not from the text of the source: active = inhibition above about 30%; inactive = the rest.

SMILES	USP17 inh	USP8 block	USP10 block	USP28 inh	USP30 inh
CC(C)CCNC(=O)c1cccc(-c2cnc(NC3CCCCC3)nc2)c1	15	20	2	17	32*
COc1ccc(-c2nnn(Cc3ccc(-c4ccccc4)cc3)n2)cc1OC	4	14	3	-4	1
Cc1ccc(NC(=O)CSc2cc(N3CCCCC3)ncn2)cc1F	0	-7	4	25	31*
COc1ccc(-c2nnc(CN3CCN(c4ccccn4)CC3)o2)cc1	-4	2	-1	-1	4
Cc1nn(-c2ccccc2)c2[nH]c(=O)c(CNC3CCCCC3)cc12	0	1	1	-6	0
CCN(CC)c1ncnc2c1sc1nc(-c3ccccc3)c3c(c12)CCC3	-36	-20	-9	-30	-45
O=C1c2cccc(O)c2C(=O)c2c(O)cccc21	-91	-172	-7	-166	i
O=C(/C=C/c1ccc(Cl)cc1)N1CCc2ccccc2C1	/	3	4	0	5
Fc1ccc(Cc2nc(-c3ccn4cnnc4c3)no2)cc1	-3	-98	-3	36*	-56
Cc1cc(-c2nnc(C3CCC3)o2)c(C)n1CC(=O)Nc1cccc(F)c1	-6	5	1	0	-11
COc1cnc(CSc2ncccn2)cc1OCC(=O)Nc1ccc(C)cc1C	8	-52	0	-13	9
O=C(Nc1ccccc1-c1nc(-c2ccccn2)no1)c1cc(Cl)ccc1Cl	56*	83*	15	44*	60*
O=C1CC(C(=O)Nc2ccccc2F)N=C(N2CCN(c3ccccc3)CC2)N1 (stereo not drawn)	1	7	-1	-3	10
Cc1ccc(NC(=O)C(C)Nc2nc(Nc3ccccc3)nc(Nc3ccccc3)n2)cc1 (stereo not drawn)	20	-64	13	7	45*
CCOC1=Nc2c(c(=O)n(C)c(=O)n2C)NC(c2ccc(OC)cc2)C1 (stereo not drawn)	1	-2	3	-4	16
CC(C)Cn1c(=O)c(N2CCN(S(=O)(=O)c3cccc(F)c3)CC2)nc2ccncc21	-1	5	4	-1	2
O=C(NCC1CCCO1)C1CCCN(c2cnc3nccnc3c2)C1 (stereo not drawn)	-115	-14	-9	-102	-413
CCCN(CC(=O)Nc1cc(Cl)ccc1Cl)CC(=O)Nc1c(C)cccc1C	11	-58	5	-1	21
CC1CCCN(S(=O)(=O)c2ccc(-n3cnc(C(=O)NC4CC4)c3)nc2)C1 (stereo not drawn)	45*	19	25	7	32*
O=C(NC(Cc1ccccc1)c1nc2ccccc2[nH]1)c1ccccn1 (stereo not drawn)	-16	-40	-3	57*	-11
Cc1ccc(NC(=O)c2cc(C(C)C)on2)cc1C	17	6	2	42*	15
CC1OC2CC(O)C1(O)C1=C2C(O)=C(C(N)=O)C(=N)C1=O (stereo not drawn)	62*	39*	36*	60*	-23
CN1CC(=O)N(C2CCNC2)Cc2c(NC3Cc4ccccc4C3)ncnc21 (stereo not drawn)	50*	12	-3	20	12
Cc1ccc(NC(=O)CC2C(=O)N(C3CCCC3)c3nc4ccccc4n32)cc1 (stereo not drawn)	20	2	0	4	26
Cc1c(-c2ccccc2)nn2c1NC(=O)CC2C(=O)Nc1ccc2c(c1)OCO2 (stereo not drawn)	47*	6	5	-2	-16
SMILES	USP17 inh	USP8 block	USP10 block	USP28 inh	USP30 inh
Fc1ccc(-c2cnc3n2CCC3)cc1	1	-2	2	8	8
O=C(CN(c1cc(C(F)(F)F)ccc1Cl)S(=O)(=O)c1ccccc1)NCc1ccco1	4	32*	2	8	1
Cc1cc(C)nc(C2CCN(C(=O)c3cc4nc(C)cc(C)n4n3)C2)n1 (stereo not drawn)	-9	-4	-4	-4	-13
c1cc2c(cc1-c1nnc(C3(c4ccc5c(c4)OCO5)CCOCC3)o1)OCCO2	-5	-1	5	1	33*
COc1ccccc1-c1ccc(SCC(=O)Nc2ccc3c(c2)OCCO3)nn1	27	-1	8	80*	40*
O=c1c2cnc3nc(-c4ccncc4)nn3c2ccn1CCN1CCOCC1	-14	-72	0	-7	4
Cc1ccccc1-c1noc2ncnc(NCc3ccco3)c12	0	0	2	7	6
CNC(=O)N1CCCN(C2CCN(Cc3ccccc3)C2=O)CC1 (stereo not drawn)	-3	-1	-1	6	30*
Cc1c(C)n(-c2ccccc2)c2ncn(CC(=O)N(C)Cc3ccccc3)c(=O)c12	53*	-14	-4	-3	-2
Cc1ccc(-c2c3c(=O)n(C)c(=O)n(C)c3cn2-c2ccc3c(c2)OCCO3)cc1	14	63*	-1	-22	-39
COCc1ccc(C(=O)N2CC[C@]3(C)[C@H]2CCCCC(=O)N3Cc2ccc(F)cc2)cc1	-8	4	-8	-2	-16
CC(C)n1ncc2c(C(=O)NCCc3ccc(F)cc3)cc(C3CC3)nc21	0	-2	-1	42*	-24
O=C(O)CC1C(=O)Nc2c(O)cccc21 (stereo not drawn)	-4	1	-1	0	11
CCN1CCN(c2ccc(NC(=O)c3ccc(OC)cc3)cn2)C1=O	22	12	2	45*	9
CCOc1ccccc1NC(=O)c1cc(-c2ccncc2)n[nH]1	-21	0	1	/	/
O=C(COC(=O)c1ccccc1OCc1ccccc1)Nc1ccc(Cl)cc1	21	12	11	36*	34*
Cc1ccc(CNC(=O)c2ccc(N3CCCC3)c(NC(=O)Nc3ccc(F)cc3)c2)cc1	12	3	15	8	18
COc1ccc2c(C)c(CC(=O)N[C@@H](Cc3c[nH]c4ccccc34)C(=O)O)c(=O)oc2c1C	13	4	1	-2	-30
O=C(CSc1ncnc2c1cnn2-c1ccccc1)Nc1ccccc1-c1ccccc1	13	6	3	11	31*
CC(C)Cc1nc2sc3c(SCC(=O)NC4(c5ccccc5)CCCC4)ncnc3c2c2c1CCC2	42*	-33	14	20	26
COc1cccc(-n2nnc(C(=O)Nc3ccc(Oc4ccccc4)cc3)c2C)c1	-7	-2	14	22	-15
CC(C)Cc1nc2sc3c(SCC(=O)NCCc4ccccc4)ncnc3c2c2c1CCC2	13	-53	6	22	29
COc1ccc(NC(=O)c2ccc(S(C)(=O)=O)cc2Cl)cc1	9	5	1	46*	-14
O=C(NCc1ccc(Cl)cc1)NCc1cnn2ccccc12	29	4	-2	12	39*
COc1ccc(CCn2c(-c3ccc(C)cc3)nc3c(c(=O)c4ccccc4n3C)c2=O)cc1	-13	-5	1	-7	-28
Cc1nc2nc(CN(C(=O)COc3ccccc3)c3ccccc3)nn2c(C)c1Cl	4	12	2	9	36*
O=C(Nc1cccc(C(F)(F)F)c1)N1CCC2(CC1)Nc1ccccc1-n1cccc12	21	3	10	7	43*
